Here are results for 32 compounds from PubChem BioAssay (Tox21).

Experiment [1] addresses Cytochrome P450 2C9 (Homo sapiens) (UniProt P11712). Nature of the experiment: Cytochrome P450 Family 2 Subfamily C Member 9 (CYP2C9) small molecule antagonists: luciferase reporter qHTS assay (AID 1671198). On activity change, negative = inhibition: series mostly up to about 120 µM. The method, boiled down: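 CYP2C9 activity was measured with a P450-Glo proluciferin substrate. Enzyme–substrate mix was held with compound for 10 min at room temperature, then NADPH regeneration solution was added for 1 h at 37C. Luciferin product was read as luminescence.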
(In general: Reporter assays use an easily measured gene product as a stand-in for the process of interest.)

Experiment [2] addresses Cytochrome P450 1A2 (Homo sapiens) (UniProt P05177). Nature of the experiment: Cytochrome P450 Family 1 Subfamily A Member 2 (CYP1A2) small molecule antagonists: luciferase reporter qHTS assay (AID 1671199). On activity change, negative = inhibition: series mostly up to about 120 µM. The method, boiled down:
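Read-out is luminescence from luciferin detection reagent (20 min) proportional to CYP1A2 activity; compounds in DMSO preincubated 10 min with enzyme and proluciferin substrate, then NADPH regeneration solution, 1 h, room temperature.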

For experiment [3], the target named is Voltage-gated inwardly rectifying potassium channel KCNH2 (Homo sapiens) (UniProt Q12809). As to the kind of experiment: Human Ether-a-go-go-Related Gene (hERG) channel small molecule antagonists: fluorescence cell-based qHTS assay (AID 1671200). On activity change, negative = inhibition: series mostly up to about 77 µM. The essentials:
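Thallium flux as potassium surrogate: FluxOR II dye loaded 1 h at room temperature into hERG-expressing U2OS cells, then stimulus buffer added after 10 min. Kinetic 480 nm excitation/540 nm emission read, 2 min.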
In general terms: The hERG channel carries a current that helps repolarise heart muscle cells.

For experiment [4], the target named is Cytochrome P450 3A4 (Homo sapiens) (UniProt P08684). Nature of the experiment: Cytochrome P450 Family 3 Subfamily A Member 4 (CYP3A4) small molecule antagonists: luciferase reporter qHTS assay (AID 1671201). On activity change, negative = inhibition: series mostly up to about 120 µM. The method, boiled down: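 Recombinant human CYP3A4 converts a proluciferin substrate to luciferin over 1 h at room temperature after NADPH regeneration solution is added (compound preincubated 10 min); detection reagent stops reaction, luminescence read 20 min later as relative units.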
Chain of Cytochrome P450 3A4 (Homo sapiens) (P08684 whole entry, looked up): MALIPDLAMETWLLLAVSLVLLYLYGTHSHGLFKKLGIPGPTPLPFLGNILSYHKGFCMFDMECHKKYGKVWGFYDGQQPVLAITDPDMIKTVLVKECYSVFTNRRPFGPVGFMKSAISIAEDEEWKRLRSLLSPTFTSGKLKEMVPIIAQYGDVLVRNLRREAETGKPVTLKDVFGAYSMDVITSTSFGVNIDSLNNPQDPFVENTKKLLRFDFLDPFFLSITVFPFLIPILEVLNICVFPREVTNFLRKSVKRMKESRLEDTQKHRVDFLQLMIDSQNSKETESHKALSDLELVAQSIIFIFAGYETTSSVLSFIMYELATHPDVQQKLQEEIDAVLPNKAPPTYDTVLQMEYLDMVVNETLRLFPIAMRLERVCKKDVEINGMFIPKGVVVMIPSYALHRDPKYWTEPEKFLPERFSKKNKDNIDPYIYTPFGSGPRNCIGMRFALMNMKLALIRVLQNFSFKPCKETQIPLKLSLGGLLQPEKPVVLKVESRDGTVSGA

Values joined by “and” are separate entries in the source; they are usually repeats but may differ in a detail not shown here. Equal entries are not always repeated. Results filed as inconclusive are left out. The source holds several records for some structures; these can differ, active in one and inactive in another. Active and inactive are the calls of the source. The call rests on the fitted dose curve; in most records, active means well fitted curve in the direction sought with a large enough effect in the repeat runs; inconclusive means weak or mixed curves; inactive means no such curve, though single readings can be large; an effect the other way counts as inactive or inconclusive.
Further: nearly all actives have a fitted effect of over 50% in size.
On the % scale 0 is the no-effect control and ±100 the full control effect; potency means the concentration at half of the fitted maximal effect.

Chain of Cytochrome P450 1A2 (Homo sapiens) (P05177 whole entry, looked up): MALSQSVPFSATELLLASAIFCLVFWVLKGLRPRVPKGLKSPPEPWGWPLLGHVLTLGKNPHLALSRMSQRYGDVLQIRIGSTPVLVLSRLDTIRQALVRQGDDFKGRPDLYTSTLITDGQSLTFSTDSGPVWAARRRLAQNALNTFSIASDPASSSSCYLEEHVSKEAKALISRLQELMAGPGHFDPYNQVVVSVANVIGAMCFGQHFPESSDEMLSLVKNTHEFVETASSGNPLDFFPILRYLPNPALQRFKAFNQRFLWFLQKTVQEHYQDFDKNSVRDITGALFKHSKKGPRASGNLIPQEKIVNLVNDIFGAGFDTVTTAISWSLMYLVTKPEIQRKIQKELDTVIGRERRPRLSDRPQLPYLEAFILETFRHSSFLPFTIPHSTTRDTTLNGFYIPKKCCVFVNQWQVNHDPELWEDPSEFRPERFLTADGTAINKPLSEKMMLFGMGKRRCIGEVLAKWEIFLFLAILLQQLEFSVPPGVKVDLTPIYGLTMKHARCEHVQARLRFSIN
Chain of Cytochrome P450 2C9 (Homo sapiens) (P11712 whole entry, looked up): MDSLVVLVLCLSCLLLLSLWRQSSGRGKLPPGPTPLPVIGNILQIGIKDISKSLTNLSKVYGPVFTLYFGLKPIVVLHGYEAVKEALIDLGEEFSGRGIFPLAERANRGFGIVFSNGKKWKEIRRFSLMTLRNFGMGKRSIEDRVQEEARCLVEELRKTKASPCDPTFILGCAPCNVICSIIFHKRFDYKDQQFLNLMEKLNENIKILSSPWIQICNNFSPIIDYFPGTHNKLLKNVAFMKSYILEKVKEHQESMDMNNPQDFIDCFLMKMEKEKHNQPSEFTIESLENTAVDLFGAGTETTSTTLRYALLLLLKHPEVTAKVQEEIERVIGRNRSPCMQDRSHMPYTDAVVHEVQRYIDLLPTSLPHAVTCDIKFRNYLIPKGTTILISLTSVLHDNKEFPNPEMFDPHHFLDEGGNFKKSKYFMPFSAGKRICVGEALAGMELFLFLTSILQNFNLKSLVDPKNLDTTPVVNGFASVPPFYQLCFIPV
Chain of Voltage-gated inwardly rectifying potassium channel KCNH2 (Homo sapiens) (Q12809 whole entry, looked up): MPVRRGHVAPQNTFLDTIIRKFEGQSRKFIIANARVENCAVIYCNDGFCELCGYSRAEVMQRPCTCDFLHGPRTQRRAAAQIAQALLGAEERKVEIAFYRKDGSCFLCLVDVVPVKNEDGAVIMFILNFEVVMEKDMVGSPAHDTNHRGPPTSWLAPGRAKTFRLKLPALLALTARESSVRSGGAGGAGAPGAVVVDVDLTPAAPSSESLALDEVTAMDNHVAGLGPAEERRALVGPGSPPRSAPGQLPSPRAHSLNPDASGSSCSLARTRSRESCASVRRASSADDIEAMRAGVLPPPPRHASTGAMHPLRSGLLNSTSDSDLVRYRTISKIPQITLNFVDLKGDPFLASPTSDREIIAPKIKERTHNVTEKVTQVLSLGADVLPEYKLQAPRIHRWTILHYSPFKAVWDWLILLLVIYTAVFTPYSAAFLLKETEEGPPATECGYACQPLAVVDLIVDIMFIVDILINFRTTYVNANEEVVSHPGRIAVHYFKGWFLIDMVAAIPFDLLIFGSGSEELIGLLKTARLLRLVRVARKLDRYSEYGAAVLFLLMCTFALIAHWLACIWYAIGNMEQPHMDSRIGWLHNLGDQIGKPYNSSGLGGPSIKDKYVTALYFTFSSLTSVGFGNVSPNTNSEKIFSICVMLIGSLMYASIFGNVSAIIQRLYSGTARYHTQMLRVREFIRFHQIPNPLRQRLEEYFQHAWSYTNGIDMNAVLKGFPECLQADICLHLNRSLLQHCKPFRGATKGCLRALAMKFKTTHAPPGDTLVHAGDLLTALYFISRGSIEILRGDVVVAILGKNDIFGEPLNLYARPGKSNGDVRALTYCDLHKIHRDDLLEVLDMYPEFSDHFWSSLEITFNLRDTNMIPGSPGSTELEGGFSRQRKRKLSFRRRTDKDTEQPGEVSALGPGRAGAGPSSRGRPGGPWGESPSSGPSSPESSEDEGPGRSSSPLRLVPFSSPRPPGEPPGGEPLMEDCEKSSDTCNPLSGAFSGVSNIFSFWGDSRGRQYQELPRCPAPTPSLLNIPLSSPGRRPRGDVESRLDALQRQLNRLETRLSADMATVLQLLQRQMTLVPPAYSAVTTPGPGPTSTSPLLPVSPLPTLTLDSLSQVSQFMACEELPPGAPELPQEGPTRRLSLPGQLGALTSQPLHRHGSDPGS

Take `COc1ccc2c(c1)c(CC(=O)O)c(C)n2C(=O)c1ccc(Cl)cc1`: the Potency in experiment [1] was 22.6 µM (active) and 17.8 µM (active) and 13.8 µM (active). The Potency entry in experiment [2], in experiment [3] and in experiment [4] was “inactive” in each case.

As to `Cc1ncc([N+](=O)[O-])n1C`, the Potency entry in experiment [1], in experiment [2], in experiment [3] and in experiment [4] was “inactive” in each case.

For the compound `O=C(Nc1ncc([N+](=O)[O-])s1)c1cccs1`, the Potency in experiment [1] is 5.49 µM (active); in experiment [2] it was 1.82 µM (active). Further, the Potency entry in experiment [3] is “inactive”.

For the compound `C1CCC(C(CC2CCCCN2)C2CCCCC2)CC1` (stereo not drawn), the Potency result in experiment [1] and in experiment [2] was “inactive” throughout.

Consider `C[C@](N)(Cc1ccc(O)c(O)c1)C(=O)O`, for which the Potency entry in experiment [1], in experiment [2], in experiment [3] and in experiment [4] was “inactive” throughout.

For the compound `CCCCCCCC(=O)OCC(COC(=O)CCCCCCC)OC(=O)CCCCCCC`, the Potency entry in experiment [1], in experiment [2], in experiment [3] and in experiment [4] was “inactive” in each case.

In the case of `CCc1nc(N)nc(N)c1-c1ccc(Cl)cc1`, the Potency entry in experiment [1], in experiment [2] and in experiment [3] was “inactive” each time.

With `Cc1cc(=O)oc2cc(O)ccc12`, the Potency result in experiment [1], in experiment [3] and in experiment [4] was “inactive” each time. The Potency in experiment [2] was 31.7 µM (active) and 25.2 µM (active) and 17.4 µM (active).

As to `CN[C@H]1CC[C@@H](c2ccc(Cl)c(Cl)c2)c2ccccc21`, the Potency in experiment [1] was 30.9 µM (active); in experiment [2] it was 17.4 µM (active).

For `CN(N=O)C(=O)N[C@@H]1[C@@H](O)[C@H](O)[C@@H](CO)O[C@@H]1O`, the Potency entry in experiment [1], in experiment [2], in experiment [3] and in experiment [4] was “inactive” throughout.

On to `NC(=O)n1c(O)c(C(=O)c2cccs2)c2cc(Cl)ccc21`, for which the Potency in experiment [1] is 12.3 µM (active); in experiment [2], 15.5 µM (active). In addition, the Potency result in experiment [3] is “inactive”.

Turning to `CC(C)C(=O)Nc1ccc([N+](=O)[O-])c(C(F)(F)F)c1`, the Potency in experiment [1] was 32.6 µM (active) and 31.7 µM (active) and 15.5 µM (active); in experiment [2] it was 1.63 µM (active) and 5.03 µM (active) and 2.57 µM (active). For the same compound, the Potency result in experiment [3] was “inactive”.

Consider `CC(=O)CCC(=O)O`, for which the Potency result in experiment [1], in experiment [2] and in experiment [3] was “inactive” each time.

As to `CN(C)C(=S)SC(=S)N(C)C`, the Potency was 36.5 µM (active) and 25.2 µM (active) and 34.7 µM (active) in experiment [1]; 32.5 µM (active) and 39.9 µM (active) and 25.7 µM (active) in experiment [2]. Besides, the Potency result in experiment [3] and in experiment [4] was “inactive” each time.

Regarding `CCCCCCc1ccc(O)cc1O`, the Potency was 7.12 µM (active) and 6.33 µM (active) and 5.49 µM (active) in experiment [1]; 71.2 µM (active) and 71 µM (active) and inactive in experiment [2]. For the same compound, in experiment [3], the Potency entry is “inactive”.

As for `Nc1ccc([N+](=O)[O-])cc1O`, the results for the Potency in experiment [1] and in experiment [2] were 43.5 µM (active) and 42.3 µM (active), respectively. Further, the Potency entry in experiment [3] was “inactive”.

For `OC[C@H]1O[C@H](O[C@]2(CCl)O[C@H](CCl)[C@@H](O)[C@@H]2O)[C@H](O)[C@@H](O)[C@H]1Cl`, the Potency result in experiment [1], in experiment [2], in experiment [3] and in experiment [4] was “inactive” in each case.

On to `CCCCCCCCCCCCCCCC[N+](C)(C)Cc1ccccc1`, for which the Potency in experiment [1] is 82.2 µM (active) and 36.2 µM (active) and 30.9 µM (active); in experiment [2] it was 36.7 µM (active) and 72.3 µM (active) and inactive; in experiment [3], 1.79 µM (active) and 4.98 µM (active) and 6.74 µM (active). Besides, in experiment [4], the Potency entry was “inactive”.

For the compound `NC1CCCCC1`, the Potency result in experiment [1], in experiment [3] and in experiment [4] was “inactive” in each case. In addition, the Potency in experiment [2] was 40.2 µM (active) and inactive.

In the case of `F[B-](F)(F)F`, the Potency entry in experiment [1] and in experiment [3] was “inactive” in each case. Besides, the Potency entry in experiment [2] is “inactive and 40.5 µM (active)”; in experiment [4], “inactive and 40.5 µM (active)”.

For `O=c1[nH]cnc2c1ncn2[C@H]1CC[C@@H](CO)O1`, the Potency entry in experiment [1], in experiment [2], in experiment [3] and in experiment [4] was “inactive” throughout.

Take `NC(=O)c1cccnc1`: the Potency entry in experiment [1], in experiment [2], in experiment [3] and in experiment [4] was “inactive” each time.

On to `CCOC(N)=O`, for which the Potency entry in experiment [1], in experiment [2], in experiment [3] and in experiment [4] was “inactive” in each case.

In the case of `Nc1c(N=Nc2ccc(-c3ccc(N=Nc4cc(S(=O)(=O)O)c5ccccc5c4N)cc3)cc2)cc(S(=O)(=O)O)c2ccccc12`, the results for the Potency in experiment [1] and in experiment [2] were 31.7 µM (active) and 63.3 µM (active), respectively.

As to `Nc1ccc(O)c([N+](=O)[O-])c1`, the Potency in experiment [1] is 25 µM (active); in experiment [2] it was 48.5 µM (active). The Potency entry in experiment [3] was “inactive”.

As to `NS(=O)(=O)O`, the Potency result in experiment [1], in experiment [2], in experiment [3] and in experiment [4] was “inactive” in each case.

With `Nc1ccc2c(c1)CN1C(=O)c3ccccc3C1=N2`, the Potency is 3.79 µM (active) in experiment [1] and 0.499 µM (active) in experiment [2]. The activity change, negative = inhibition in experiment [3] is 0.308% [at 15.8 µM] (inactive).

Turning to `C=C(C)C(=O)OCC(C)O` (stereo not drawn), the Potency entry in experiment [1], in experiment [2], in experiment [3] and in experiment [4] was “inactive” each time.

As to `Nc1c2c(nc3ccccc13)CCCC2`, the Potency entry in experiment [1], in experiment [3] and in experiment [4] was “inactive” each time. In addition, the Potency in experiment [2] was 5.03 µM (active) and 7.1 µM (active) and 7.23 µM (active).

For the compound `Cc1cc(C)nc(NS(=O)(=O)c2ccc(N)cc2)n1`, the Potency entry in experiment [1], in experiment [2], in experiment [3] and in experiment [4] was “inactive” in each case.

Take `COc1ccc(CN(CCN(C)C)c2ccccn2)cc1`: the Potency entry in experiment [1], in experiment [2] and in experiment [4] was “inactive” each time. The Potency in experiment [3] was 21.7 µM (active) and 20.1 µM (active).

For `O=C1OC2(c3ccccc31)c1cc(Br)c(O)c(Br)c1Oc1c2cc(Br)c(O)c1Br`, the Potency in experiment [1] was 5.1 µM (active) and 9.19 µM (active) and 7.76 µM (active); in experiment [2], 29.1 µM (active). Moreover, the Potency result in experiment [3] and in experiment [4] was “inactive” in each case.
